The list is not random: actives were taken first. Their share in the collection is about 1.4%.
FPR ligand = human FPR ligand, with FPRL1 counter-screen | P21462 | FPR-expressing cells, fluorescent ligand binding, flow cytometry | inhibition, % (test concentration not listed) | 0.74% of 24,000 active | AID 440;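 further: 0% = buffer wells and 100% = receptor blocker peptide wells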
VLA-4 agonist = allosterically activates the human VLA-4 integrin. Jurkat cells, LDV-FITC binding, flow cytometry. activation, % at 10 µM (by protocol). 24,000 tested, under 10 active;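 active means fluorescent ligand binding to cells raised by more than 40% of the manganese-induced maximum; inconclusive means compound's own fluorescence above 85% of the ligand control signal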;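 further: 0% = ligand binding without compound and 100% = manganese-stimulated maximal binding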
FPRL1 binder = human FPRL1 ligand, with FPR counter-screen | 0.3% of 24,000 active | FPRL1-expressing cells, fluorescent ligand binding inhibition, flow cytometry | P25090 | inhibition, % (no concentration beside the values) | AID 441;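 further: 0% = buffer alone and 100% = receptor blocker peptide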
Target sequence (P25090 whole entry, looked up): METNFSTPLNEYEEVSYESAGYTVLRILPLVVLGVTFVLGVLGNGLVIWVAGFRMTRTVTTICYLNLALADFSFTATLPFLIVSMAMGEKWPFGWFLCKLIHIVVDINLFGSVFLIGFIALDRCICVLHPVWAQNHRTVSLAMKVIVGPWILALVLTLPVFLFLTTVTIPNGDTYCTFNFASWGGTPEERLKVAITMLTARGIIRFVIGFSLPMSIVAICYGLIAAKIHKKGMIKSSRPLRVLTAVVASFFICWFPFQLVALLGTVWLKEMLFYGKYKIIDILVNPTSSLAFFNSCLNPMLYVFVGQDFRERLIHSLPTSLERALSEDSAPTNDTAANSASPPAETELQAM
VLA-4 antagonist = blocks LDV-FITC ligand binding to Mn2+-activated human VLA-4 integrin; 0.2% of 24,000 active; P13612; Jurkat cells, LDV-FITC binding with Mn2+, flow cytometry; 100% = Mn2+-driven binding gain fully reversed; inhibition, % at 10 µM (by protocol);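 active means inhibition above 50%; inconclusive means compound itself fluorescent, judged against control cell fluorescence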;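 further: 0% = Mn2+ stimulated cells lacking compound and 100% = ligand binding without Mn2+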
Jurkat autofluor = counter-screen for VLA-4 integrin: compound autofluorescence in Jurkat cells; flow cytometry; stronger effect = higher value; 1 = vehicle-only cell background; fluorescence ratio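 (tested at 10 µM compound in the well)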; 0.61% of 24,000 active; AID 576;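 active means fluorescence ratio above 2.44, which is 1 plus 3 SD of all ratios; inconclusive means signal too bright to measure linearly, ratio around 10 or more; inactive means fluorescence ratio below 2.44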;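 further: green fluorescence of cells measured with 488 nm excitation and 530 nm emission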
* hit, by the source's call; ? = inconclusive; . = no result shown. Unless noted, no stated cut-off is given here; in the data, active means inhibition above about 30%; inconclusive means no clear call, values can overlap the other calls; inactive means below that.

SMILES	FPR ligand	VLA-4 agonist	FPRL1 binder	VLA-4 antagonist	Jurkat autofluor
CC(C)CN(C(=O)c1ccc(=O)n(C)n1)c1nc2ccccc2s1	16	-4	0	-4	1
CC1Cc2ccccc2N1C(=O)C1CCCN(S(=O)(=O)c2cccc3cccnc23)C1 (stereo not given)	-6	?	-12	?	3.6*
CCOc1cc2[nH]c(=O)n(CC3CCC(C(=O)NC4CCCCC4)CC3)c(=O)c2cc1OCC (stereo not given)	-1	1	-9	9	0.92
COc1ccc(CCNC(=O)CC2Nc3ccccc3NC2=O)cc1OC (stereo not given)	0	?	-8	?	1.5
O=C(NCC12CC3CC(CC(C3)C1)C2)c1nn2c(c1Cl)NC(c1ccco1)CC2C(F)(F)F (stereo not given)	-7	8	-2	55*	1.2
CC1(C2(O)CC(c3ccccc3)ON2)CCCCC1 (stereo not given)	21	-2	12	13	1
O=C(C1=C(O)C(=O)N(CCc2ccccc2)C1c1cccnc1)c1ccco1 (stereo not given)	30	.	-3	.	.
CN(C)/C=N/c1c(C(=O)NCc2ccccc2)nnn1Cc1ccccc1	1	4	-2	-7	1
Cc1cc(Nc2ccccc2N2CCOCC2)n2ncnc2n1	8	0	4	5	1.1
N#CC1=C(SCC(=O)c2cc3ccccc3oc2=O)NC(=O)C(C#N)C12CCCC2 (stereo not given)	-2	-36	-2	68*	1.2
COc1ccc2c(c1)C(=O)N(c1ccccc1OC)C(=O)C2	-3	?	-2	?	6.3*
CCn1c(=O)cc(OCC(=O)Nc2ccc(Cl)cn2)c2ccccc21	1	2	-1	3	0.93
COc1ccc(OC)c(C2C=C(c3ccc(C)c(C)c3)Nc3nnnn32)c1 (stereo not given)	-10	?	-2	?	3.6*
COc1ccc(NC(=O)CCc2ccccc2)cc1NC(=O)c1ccco1	-7	-8	-3	-3	1
O=C(c1nc2n(n1)C(c1ccc(Cl)cc1)C=C(c1ccccc1)N2)N1CCOCC1 (stereo not given)	-3	?	-8	?	3.5*
COc1ccccc1-c1c(C)oc2cc(OC(=O)c3ccco3)ccc2c1=O	68*	.	-1	.	.
O=C(NC1CCCC1)C(c1ccc(Cl)cc1)N1CCOCC1 (stereo not given)	-7	6	3	6	1.1
Cc1noc(C)c1S(=O)(=O)Nc1ccc(C(=O)N2CCc3ccccc3C2)cc1	2	7	-1	-15	1.1
Cc1ccc(C2C(C(=O)c3sc(C)nc3C)=C(O)C(=O)N2CCN2CCOCC2)o1 (stereo not given)	35*	.	26	.	.
CCC(C)(C(=O)NC1CCCCC1)N(Cc1ccco1)C(=O)c1ccc2c(c1)OCO2 (stereo not given)	6	-2	-1	-9	0.96
Cc1nc2c(-c3ccc(F)cc3)c(C)nn2c(C)c1CCC(=O)NC(C)CCc1ccco1 (stereo not given)	44*	-6	-6	11	1.1
Cc1cccc2c(=O)oc(-c3ccc4c(c3)C(=O)N(CC3CCCO3)C4=O)nc12 (stereo not given)	15	-4	0	4	0.99
COc1ccc2ccccc2c1C1CC(=O)N2CN(C3CCCCC3)CSC2=C1C#N (stereo not given)	64*	?	2	?	1.2
CCOc1cccc(/C(O)=C2/C(=O)C(=O)N(CCOC)C2c2ccc(C)o2)c1 (stereo not given)	51*	.	-11	.	.
CCC(CC)C(=O)Nc1c2cnn(-c3ccccc3)c2nc(=O)n1-c1ccccc1	83*	-17	4	53*	1.1
SMILES	FPR ligand	VLA-4 agonist	FPRL1 binder	VLA-4 antagonist	Jurkat autofluor
COc1cc(C2C(C(=O)c3cccs3)=C(O)C(=O)N2Cc2ccco2)cc(OC)c1OC (stereo not given)	83*	.	27	.	.
CC1(C)S[C@@H]2[C@H](NC(=O)Cc3ccccc3)C(=O)N2[C@H]1C(=O)O	48*	1	8	-14	1
CC(C)Oc1ccc(/C(O)=C2/C(=O)C(=O)N(CCCN3CCOCC3)C2c2ccncc2)cc1 (stereo not given)	-10	.	0	.	.
O=C(O)c1ccc2c(c1)[C@@H]1C=CC[C@@H]1[C@H](c1ccccn1)N2	-3	?	1	?	1
CCc1c(C)sc(NC(=O)c2cc(-c3ccco3)on2)c1C#N	-4	5	-4	-29	1
CCCOc1ccc(C2C(C(=O)c3ccc(C)o3)=C(O)C(=O)N2Cc2cccnc2)cc1 (stereo not given)	52*	-7	11	-16	1.1
COc1ccccc1CC1(C)NC(=O)N(CC(=O)Nc2cc(C)on2)C1=O (stereo not given)	-4	4	2	-5	1.1
CC(C)n1c(CCC(=O)O)ccc1-c1ccccc1	-3	1	-3	-13	1.1
CCOc1ccc(C2C(C(=O)c3cccs3)=C(O)C(=O)N2CCCn2ccnc2)cc1 (stereo not given)	30*	.	8	.	.
COc1ccc(N(CC(=O)Nc2ccc(C)cn2)S(=O)(=O)c2c(C)noc2C)cc1	3	2	-3	20	1.1
CCn1nnnc1NCc1cccn1C	4	-2	14	-12	1
CCOC(=O)c1oc2cc(O)ccc2c(=O)c1-c1ccccc1OC	34*	.	24	.	.
COc1cccc(C2=CC(c3cc(OC)ccc3OC)n3nnnc3N2)c1 (stereo not given)	3	9	2	-12	1.1
O=C(NCCCN1CCCC1)Nc1cccc2ccccc12	-3	6	7	-26	1
Cc1nc(C)c(C(=O)C2=C(O)C(=O)N(CCCn3ccnc3)C2c2ccccc2)s1 (stereo not given)	1	0	4	-16	1.1
CCOc1cc(C2NC(=O)N(C)C(C)=C2C(=O)OC)cc(Br)c1O (stereo not given)	-6	?	-12	?	4.3*
O=S(=O)(Nc1ccc2c(c1)OCO2)c1ccc(Br)s1	4	0	-8	-12	1.1
CCOc1ccc2nc(N3CCC(C(=O)N4CCN(c5ccccn5)CC4)CC3)sc2c1	3	-17	12	54*	1.3
CCCc1[nH]nc2c1C(CCc1ccccc1)C(C#N)=C(N)O2 (stereo not given)	1	-10	2	61*	1.2
CN(CC(=O)NCc1cccs1)S(=O)(=O)c1cccc2nsnc12	16	0	14	11	1
Cc1ccc(C2/C(=C(/O)c3ccc(Cl)cc3)C(=O)C(=O)N2CC2CCCO2)o1 (stereo not given)	60*	.	-2	.	.
Cc1oc2cc(OCC(=O)O)ccc2c(=O)c1Oc1ccccc1	-3	?	-9	?	1.1
CC(C)CCN(C)C1CCN(C(=O)Nc2c(F)cccc2F)CC1	-7	8	0	15	0.91
CCCCOc1ccc(CC(=O)NO)cc1	2	6	1	-20	1
Cc1ccc(/C=c2\s/c(=C(/C#N)C(=O)N3CCCC3)n(Cc3ccco3)c2=O)s1	16	?	4	?	1.6

Assay outcomes (PubChem)
